Measurements: PubChem BioAssay AID1159580 (chemical genetic matrix, 2015)
“And” between values parts separate entries of the source, which are not always exact repeats. Identical values can stand only once. About 2,000 (36%) of roughly 5,500 compounds were called active. Inconclusive results (about 18%) are left out. Cut-off read from the data, not from the text of the source: active = normalized growth mostly below about 0.91 (no sharp cut-off); inconclusive = no clear call, values can overlap the other calls; inactive = mostly above about 0.92. Some of the results follow. Some compounds were tested as several samples or in several runs, with calls that do not always agree.

Assay: chemical genetic growth profiling, strain panel (AID 1159580);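 note: tested at 20 µM; growth read once vehicle control cultures reached saturation at 30 °C; 1 = growth at the plate median or of vehicle wells; lower values mean less growth of the strain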
Settings: S. cerevisiae deletion strains, growth OD

With `Cc1cc2c(C(C)C)c(O)c(O)c(C=O)c2c(O)c1-c1c(C)cc2c(C(C)C)c(O)c(O)c(C=O)c2c1O` the normalized growth (locus YAL013W, strain DEP1, stronger effect = lower value) was 0.328 (active) and 0.919 (inactive), the normalized growth (locus YAL021C, strain ccr4, stronger effect = lower value) was 0.423 (active) and 0.368 (active) and the normalized growth (locus YAL026C, strain drs2, stronger effect = lower value) was 0.446 (active) and 0.519 (active). For the same molecule, the normalized growth (locus YAL030W, strain snc1, stronger effect = lower value) was 0.842 (active) and 0.874 (active), the normalized growth (locus YBL061C, strain skt5, stronger effect = lower value) was 0.762 (active) and 0.747 (active) and the normalized growth (locus YBR009C, strain hhf1, stronger effect = lower value) was 0.779 (active) and 0.854 (active). For the same molecule, the normalized growth (locus YBR021W, strain FUR4, stronger effect = lower value) was 0.953 (inactive) and 0.977 (inactive), the normalized growth (locus YBR023C, strain chs3, stronger effect = lower value) was 0.715 (active) and 0.692 (active) and the normalized growth (locus YBR171W, strain sec66, stronger effect = lower value) was 0.862 (active) and 0.922 (inactive). For the same molecule, the normalized growth (locus YBR229C, strain ROT2, stronger effect = lower value) was 0.936 (inactive) and 0.948 (inactive), the normalized growth (locus YBR231C, strain swc5, stronger effect = lower value) was 0.637 (active) and 0.64 (active) and the normalized growth (locus YBR279W, strain paf1, stronger effect = lower value) was 0.778 (active) and 0.751 (active). For the same molecule, the normalized growth (locus YCL011C, strain gbp2, stronger effect = lower value) was 0.819 (active) and 0.854 (active), the normalized growth (locus YCL016C, strain dcc1, stronger effect = lower value) was 0.842 (active) and 0.831 (active) and the normalized growth (locus YCL029C, strain bik1, stronger effect = lower value) was 0.798 (active) and 0.939 (inactive). The normalized growth (locus YCL061C, strain MRC1, stronger effect = lower value) was 0.845 (active), the normalized growth (locus YCL069W, strain vba3, stronger effect = lower value) was 0.813 (active) and 0.879 (active) and the normalized growth (locus YCR088W, strain abp1, stronger effect = lower value) was 0.842 (active) and 0.919 (active). For the same molecule, the normalized growth (locus YDL005C, strain med2, stronger effect = lower value) was 0.971 (inactive), the normalized growth (locus YDL035C, strain GPR1, stronger effect = lower value) was 0.662 (active) and 0.799 (active) and the normalized growth (locus YDL040C, strain nat1, stronger effect = lower value) was 0.943 (inactive) and 0.953 (inactive). The normalized growth (locus YDL074C, strain BRE1, stronger effect = lower value) was 0.589 (active) and 0.751 (active), the normalized growth (locus YDL101C, strain DUN1, stronger effect = lower value) was 0.742 (active) and 0.847 (active) and the normalized growth (locus YDL134C, strain PPH21, stronger effect = lower value) was 0.738 (active) and 0.848 (active). For the same molecule, the normalized growth (locus YDL185W, strain tfp1, stronger effect = lower value) was 0.926 (inactive) and 0.966 (inactive), the normalized growth (locus YDL192W, strain arf1, stronger effect = lower value) was 0.689 (active) and 0.978 (inactive) and the normalized growth (locus YDR001C, strain nth1, stronger effect = lower value) was 0.881 (active) and 0.925 (inactive). For the same molecule, the normalized growth (locus YDR069C, strain doa4, stronger effect = lower value) was 0.53 (active) and 0.604 (active), the normalized growth (locus YDR101C, strain arx1, stronger effect = lower value) was 0.849 (active) and 0.943 (inactive) and the normalized growth (locus YDR137W, strain rgp1, stronger effect = lower value) was 0.161 (active) and 0.167 (active). The normalized growth (locus YDR150W, strain NUM1, stronger effect = lower value) was 0.785 (active) and 0.912 (inactive), the normalized growth (locus YDR159W, strain sac3, stronger effect = lower value) was 0.653 (active) and 0.717 (active) and the normalized growth (locus YDR162C, strain NBP2, stronger effect = lower value) was 0.342 (active) and 0.819 (active). For the same molecule, the normalized growth (locus YDR195W, strain ref2) was 0.84 (active) and 0.864 (inactive), the normalized growth (locus YDR297W, strain sur2, stronger effect = lower value) was 0.79 (active) and 0.863 (active) and the normalized growth (locus YDR318W, strain mcm21, stronger effect = lower value) was 0.847 (active) and 0.965 (inactive). The normalized growth (locus YDR334W, strain swr1, stronger effect = lower value) was 0.477 (active) and 0.674 (active), the normalized growth (locus YDR335W, strain msn5, stronger effect = lower value) was 0.677 (active) and 0.769 (active) and the normalized growth (locus YDR388W, stronger effect = lower value) was 0.793 (active) and 0.972 (inactive). The normalized growth (locus YDR392W, strain spt3, stronger effect = lower value) was 0.56 (active) and 0.438 (active), the normalized growth (locus YDR502C, strain sam2, stronger effect = lower value) was 0.769 (active) and 0.937 (inactive) and the normalized growth (locus YEL003W, strain gim4, stronger effect = lower value) was 0.761 (active) and 0.805 (active). For the same molecule, the normalized growth (locus YEL037C, strain rad23, stronger effect = lower value) was 0.786 (active) and 0.813 (active), the normalized growth (locus YEL061C, strain CIN8 (second series), stronger effect = lower value) was 0.814 (active) and 0.916 (inactive) and the normalized growth (locus YEL061C, strain CIN8, stronger effect = lower value) was 0.777 (active) and 0.853 (active). For the same molecule, the normalized growth (locus YER015W, strain faa2, stronger effect = lower value) was 0.649 (active) and 0.698 (active), the normalized growth (locus YER016W, strain bim1, stronger effect = lower value) was 0.849 (active) and 0.883 (active) and the normalized growth (locus YER110C, stronger effect = lower value) was 0.943 (inactive) and 1.02 (inactive). For the same molecule, the normalized growth (locus YER111C, strain swi4, stronger effect = lower value) was 0.456 (active) and 0.668 (active), the normalized growth (locus YER155C, strain BEM2 (second series), stronger effect = lower value) was 0.674 (active) and 0.758 (active) and the normalized growth (locus YER155C, strain BEM2, stronger effect = lower value) was 0.865 (active) and 0.912 (active). For the same molecule, the normalized growth (locus YER167W, strain BCK2, stronger effect = lower value) was 0.83 (active) and 0.895 (active), the normalized growth (locus YFR010W, strain ubp6, stronger effect = lower value) was 0.644 (active) and 0.732 (active) and the normalized growth (locus YGL078C, strain dbp3, stronger effect = lower value) was 0.976 (inactive) and 1.01 (inactive). The normalized growth (locus YGL086W, strain mad1, stronger effect = lower value) was 0.937 (inactive), the normalized growth (locus YGL167C, strain pmr1, stronger effect = lower value) was 0.868 (active) and 0.833 (active) and the normalized growth (locus YGL173C, strain kem1, stronger effect = lower value) was 0.564 (active) and 0.591 (active). For the same molecule, the normalized growth (locus YGL227W, strain vid30, stronger effect = lower value) was 0.953 (inactive) and 0.989 (inactive), the normalized growth (locus YGL240W, strain doc1, stronger effect = lower value) was 0.892 (inactive) and 0.952 (inactive) and the normalized growth (locus YGL248W, strain PDE1, stronger effect = lower value) was 0.764 (active) and 0.805 (active). For the same molecule, the normalized growth (locus YGL253W, strain hxk2, stronger effect = lower value) was 0.629 (active) and 0.698 (active), the normalized growth (locus YGR078C, strain PAC10, stronger effect = lower value) was 0.776 (active) and the normalized growth (locus YGR135W, strain pre9, stronger effect = lower value) was 0.821 (active) and 0.901 (inactive). For the same molecule, the normalized growth (locus YGR229C, strain SMI1, stronger effect = lower value) was 0.126 (active), the normalized growth (locus YGR252W, strain gcn5, stronger effect = lower value) was 0.806 (inactive) and 0.95 (inactive) and the normalized growth (locus YHR013C, strain ard1, stronger effect = lower value) was 0.651 (active) and 0.608 (active). The normalized growth (locus YHR027C, strain rpn1, stronger effect = lower value) was 0.56 (active) and 0.593 (active), the normalized growth (locus YHR030C, strain SLT2, stronger effect = lower value) was 0.64 (active) and 0.992 (inactive) and 0.854 (active) and the normalized growth (locus YHR079C, strain IRE1 (second series), stronger effect = lower value) was 0.841 (active) and 0.953 (inactive). The normalized growth (locus YHR079C, strain IRE1, stronger effect = lower value) was 1.01 (inactive), the normalized growth (locus YHR094C, strain hxt1, stronger effect = lower value) was 0.979 (inactive) and 1 (inactive) and the normalized growth (locus YHR129C, strain ARP1, stronger effect = lower value) was 0.731 (active) and 0.811 (active). The normalized growth (locus YHR142W, strain chs7, stronger effect = lower value) was 0.537 (active) and 0.619 (active), the normalized growth (locus YHR200W, strain rpn10, stronger effect = lower value) was 0.876 (active) and 0.977 (inactive) and the normalized growth (locus YIL066C, strain RNR3, stronger effect = lower value) was 0.6 (active) and 0.744 (active). The normalized growth (locus YIL073C, strain SPO22, stronger effect = lower value) was 0.421 (active) and 0.743 (inactive), the normalized growth (locus YIL125W, strain kgd1, stronger effect = lower value) was 1.05 (inactive) and 0.996 (inactive) and the normalized growth (locus YIR030C, strain dcg1, stronger effect = lower value) was 0.89 (active) and 0.994 (inactive). The normalized growth (locus YJL092W, strain hpr5, stronger effect = lower value) was 0.799 (active) and 0.852 (active), the normalized growth (locus YJL095W, strain BCK1 (second series), stronger effect = lower value) was 0.644 (active) and 0.629 (active) and the normalized growth (locus YJL095W, strain BCK1, stronger effect = lower value) was 0.534 (active) and 0.961 (inactive) and 0.744 (active). For the same molecule, the normalized growth (locus YJL115W, strain asf1, stronger effect = lower value) was 0.794 (active) and 0.86 (active), the normalized growth (locus YJL129C, strain trk1, stronger effect = lower value) was 0.897 (inactive) and 0.937 (inactive) and the normalized growth (locus YJL134W, strain LCB3, stronger effect = lower value) was 0.875 (active) and 0.934 (inactive). For the same molecule, the normalized growth (locus YJL154C, strain vps35, stronger effect = lower value) was 0.857 (active) and 0.853 (active), the normalized growth (locus YJL164C, strain tpk1, stronger effect = lower value) was 0.774 (active) and 0.762 (active) and the normalized growth (locus YJL166W, strain qcr8, stronger effect = lower value) was 0.75 (active) and 0.82 (active). For the same molecule, the normalized growth (locus YJL168C, strain set2, stronger effect = lower value) was 0.935 (inactive) and 0.981 (inactive), the normalized growth (locus YJL187C, strain SWE1 (second series), stronger effect = lower value) was 0.553 (active) and 0.71 (active) and the normalized growth (locus YJL187C, strain SWE1, stronger effect = lower value) was 0.804 (active). For the same molecule, the normalized growth (locus YJR043C, strain POL32, stronger effect = lower value) was 0.594 (active) and 0.749 (active).
